Test results: PubChem BioAssay (NCI)
The panel holds about 79,000 compounds, 15% with a hit somewhere; the sample as a whole holds those more often. Rule as the data show it: active = growth inhibition above about 70%; inactive = the rest.

Tests used:
[1] = NCI Yeast Anticancer Drug Screen. Data for the rad50 strain (AID 155);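 also: 0% = growth of vehicle-only cultures of the same strain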; conditions: S. cerevisiae rad50 strain growth inhibition; at 50.0 µM; stronger effect = higher value
Method in brief: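 A DNA repair-deficient yeast mutant serves as the test organism; compound-induced growth inhibition is calculated against vehicle-treated cells.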

[2] = NCI Yeast Anticancer Drug Screen. Data for the mec2-1 strain (AID 157); conditions: S. cerevisiae mec2-1 strain, at 50.0 µM, stronger effect = higher value
Method in brief: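 Test agents were screened against the mec2-1 yeast strain, with defined DNA repair or cell cycle alteration. Growth was scored as inhibition against vehicle-only controls.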

[3] = NCI Yeast Anticancer Drug Screen. Data for the sgs1 mgt1 strain (AID 161);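 also: 0% = growth of cultures given vehicle only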; conditions: S. cerevisiae sgs1 mgt1 strain, at 50.0 µM, stronger effect = higher value
Method in brief: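 Mutant yeast exposed to compound; growth scored against vehicle-only wells.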

[4] = NCI Yeast Anticancer Drug Screen. Data for the cln2 rad14 strain (AID 165);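 also: 0% = growth equal to vehicle treated cultures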; conditions: S. cerevisiae cln2 rad14 strain, at 50.0 µM, stronger effect = higher value
Method in brief: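 Growth of compound-exposed yeast (cln2 rad14 genotype) measured and expressed as inhibition relative to vehicle.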

[5] = NCI Yeast Anticancer Drug Screen. Data for the bub3 strain (AID 167); conditions: S. cerevisiae bub3 mutant strain, at 50.0 µM, stronger effect = higher value
Method in brief: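 Inhibition values come from growth of compound-treated mutant yeast normalised to vehicle-treated controls.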

[6] = NCI Yeast Anticancer Drug Screen. Data for the mlh1 rad18 strain (AID 175); conditions: S. cerevisiae mlh1 rad18 strain growth inhibition; at 50.0 µM; stronger effect = higher value
Method in brief: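 In this whole-cell yeast screen, a strain with altered DNA damage repair is challenged with compound, and its growth is measured against matched vehicle-treated controls.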

Measured: growth inhibition

CC(=O)c1cc(CC2Cc3cc4c(cc3C2=O)CCC4)cc2c1CCC2 (stereo not given)
inactive: [1] -37.5% | [2] -36.1% | [3] -14.2% | [4] 9% | [5] -6.45% | [6] -4.85%

O=c1cc(NCc2cccc3ccccc23)[nH]c(=O)[nH]1
inactive: [1] 4.45% | [2] 24.1% | [3] -5.25% | [4] -10.1% | [5] -0.75% | [6] -7.1%

CCC1(C2C=COC=C2)NC(=O)NC1=O (stereo not given)
inactive: [1] -14.1% | [2] 3.8% | [3] -8.35% | [4] 6.45% | [5] -4.75% | [6] -2%

Nc1ccc(C2SCC(=O)N2NS(=O)(=O)c2cccc(C(=O)O)c2)cc1 (stereo not given)
inactive: [1] -21.3% | [2] -24.1% | [3] 6.8% | [4] 0.8% | [5] -46.2% | [6] -54.5%

O=NN(CC(=O)O)c1ccc2ccccc2c1
inactive: [1] 2.55% | [2] -7.3% | [3] 13.8% | [4] -39.5% | [5] -14.9% | [6] -2.85%

COC(=O)NC(c1ccccc1)C(C)I (stereo not given)
inactive: [1] 7.3% | [2] -0.6% | [3] -2.85% | [4] -9.65% | [5] 3.25% | [6] 12.3%

Cc1ccc(C(C)C)cc1NC(=O)c1cccc([N+](=O)[O-])c1
inactive: [1] -8.4% | [2] 6.9% | [3] 18.9% | [4] -7.1% | [5] 18.9% | [6] 8%

Cc1cccc(NC(=O)CSc2nnc(Cc3ccccc3)o2)c1
inactive: [1] -28.1% | [2] -16.3% | [3] -15.1% | [4] -39.2% | [5] -36.7% | [6] -28.2%

CC(=O)NCC(=O)c1ccccc1
inactive: [1] 12.5% | [2] -2.4% | [3] 3.75% | [4] -7.1% | [5] -6.35% | [6] 9.5%

NNS(=O)(=O)c1ccc(N)cc1
inactive: [1] 5.6% | [2] 1.3% | [3] -5.4% | [4] -35% | [5] 18.8% | [6] 5.15%

Cc1cc2c(C#N)c3ccccc3c(=O)n2c2ccccc12
inactive: [1] -0.95% | [2] 6.75% | [3] -1.25% | [4] -7.4% | [5] -13.7% | [6] 3.4%

COC(=O)c1nnn(CCc2c[nH]c3ccccc23)c1C(=O)OC
inactive: [1] -10.8% | [2] 4% | [3] -11.3% | [4] -11.6% | [5] 19.8% | [6] -24.7%

O=C1Nc2ccccc2/C1=N/N=P(c1ccccc1)(c1ccccc1)c1ccccc1
inactive: [1] -10.2% | [2] 0.35% | [3] 10.1% | [4] 2.4% | [5] -5.8% | [6] -5.15%

CC(C)(SC(=N)N)B(O)O
inactive: [1] -3.2% | [2] -12.3% | [3] -6.55% | [4] 9.35% | [5] -8.35% | [6] -7.7%

CN1C(=O)/C(=C2\SC(=O)N(CN3CCCCC3)C2=O)c2cc(Br)ccc21
inactive: [1] -10.6% | [2] -1.2% | [3] -11.2% | [4] 10.2% | [5] -2.45% | [6] 18.1%

[B-][N+]1(C)CC[N+]([B-])(C)CC1 (stereo not given)
inactive: [1] -0.6% | [2] 5.8% | [3] -7% | [4] 16.1% | [5] -5.65% | [6] -11.6%

OCC[N+]1(CCO)CCOCC1
inactive: [1] 7.7% | [2] -2.9% | [3] -0.05% | [4] -15.1% | [5] 5.9% | [6] 6.2%

O=C(O)C(Cc1ccc(OS(=O)(=O)Cc2ccccc2)cc1)NS(=O)(=O)Cc1ccccc1 (stereo not given)
inactive: [1] 29.9% | [2] 5.2% | [3] 8.1% | [4] 5.1% | [5] 12.4% | [6] 24.1%

CC(=O)Nc1cccc(Oc2ccc(Cl)cc2[N+](=O)[O-])c1
inactive: [1] 13% | [2] -6.6% | [3] -2.75% | [4] -5.2% | [5] 2.35% | [6] 7.95%

CCOC(=O)C1=CC(=O)CC(C)(C)O1
inactive: [1] -2.6% | [2] 7.55% | [3] -1.65% | [4] -5.75% | [5] -0.8% | [6] 1.95%

COC(=O)CN(c1ccc(C#N)c2ccccc12)S(=O)(=O)c1ccccc1
inactive: [1] 32.4% | [2] -2.35% | [3] 3.7% | [4] -4.9% | [5] 4.25% | [6] 1.45%

C[N+](C)(C)CCc1ccccc1
inactive: [1] 1.9% | [2] -3.15% | [3] -0.85% | [4] -26.4% | [5] -12.9% | [6] 16.1%

COc1ccc(S(=O)(=O)N/N=C/c2cc(I)cc([N+](=O)[O-])c2O)cc1OC
inactive: [1] 35% | [2] 22.1% | [3] 17.1% | [4] 4.95% | [5] -3.75% | [6] 38%

C[C@]12CCC(=O)C=C1CC[C@@H]1C2CC[C@]2(C)Nc3[nH]ncc3CC12 (stereo not given in full)
inactive: [1] -22.2% | [2] 9.6% | [3] 37.4% | [4] 33.6% | [5] 11.8% | [6] 27.1%

C=C(C)C(=O)NC(Cc1cnc[nH]1)C(=O)O (stereo not given)
inactive: [1] 8.2% | [2] 0.5% | [3] 16.1% | [4] 1.15% | [5] 15.2% | [6] 0.55%

Cc1cn(C2CC3[O][Sn]([c]4ccccc4)([c]4ccccc4)[O]CC3O2)c(=O)[nH]c1=O (stereo not given)
inactive: [1] 8.65% | [2] 35.8% | [3] 16.6% | [4] 7.6% | [5] 13.2% | [6] 47%

CCN(CC)CCOC(c1ccccc1)c1ccccc1
inactive: [1] 3.8% | [2] -9.75% | [3] -1.2% | [4] -10.8% | [5] -0.05% | [6] -11.8%

N#CC(NCCCNC(C#N)c1ccccc1)c1ccccc1 (stereo not given)
inactive: [1] -1% | [2] 5.05% | [3] -4.6% | [4] -23.7% | [5] -3.9% | [6] -18.4%

O=C(O)C(Cc1ccc(O)cc1)NC(=O)C(CSC(c1ccccc1)(c1ccccc1)c1ccccc1)NC(c1ccccc1)(c1ccccc1)c1ccccc1 (stereo not given)
inactive: [1] 3.75% | [2] 30.9% | [3] 11.5% | [4] -2.35% | [5] -4.55% | [6] 23%

COc1ccc(-c2c(O)c3cccc(-c4ccccc4)c3oc2=O)cc1
inactive: [1] 2.7% | [2] 6.7% | [3] -2.9% | [4] 2.95% | [5] 15% | [6] 7.5%

Nc1ccc(F)cc1
inactive: [1] -22.1% | [2] -1.5% | [3] -15.4% | [4] -19.6% | [5] -3.05% | [6] -31.9%

Cc1cc(C)c(Br)cc1C
inactive: [1] 4.9% | [2] 15% | [3] 5.8% | [4] 3.4% | [5] 3% | [6] -5.35%

Cn1c(=O)c2[nH]c(N(CCO)N=O)nc2n(C)c1=O
inactive: [1] -9.25% | [2] -8.2% | [3] -4.25% | [4] -7.35% | [5] 13.3% | [6] -26.4%

N#CC1=CN(Cc2ccccc2)C(c2ccccc2)C=C1 (stereo not given)
inactive: [1] 23.2% | [2] -2.15% | [3] -3.9% | [4] 4.65% | [5] 35.9% | [6] 27%

O=S(=O)(O)c1ccc(N/N=C/c2ccccc2)cc1
inactive: [1] -9.45% | [2] 12.7% | [3] 12.1% | [4] 5.3% | [5] -10.2% | [6] 14.3%

C=CCCCC1CCCNC1=O (stereo not given)
inactive: [1] 5.05% | [2] 10.2% | [3] -8.2% | [4] 8.1% | [5] 4.05% | [6] 0.45%

O=C1C=CC(=O)N1Cc1ccco1
inactive: [1] -3.7% | [2] -16.8% | [3] 5.9% | [4] 8.5% | [5] 10.1% | [6] -16.6%

Cc1ccc(S(=O)(=O)N/N=C(\C(=N/OCc2ccccc2)c2ccccc2)c2ccccc2)cc1
inactive: [1] 43.4% | [2] -3.75% | [3] 27.6% | [4] 14.8% | [5] 10.8% | [6] 9.65%

O=c1/c(=C/c2ccco2)sc2nc3ccccc3n12
inactive: [1] 15.8% | [2] 5.35% | [3] 14.5% | [4] 29.8% | [5] 30.1% | [6] 20.4%

COc1ccc(C2CC(c3c(C)nn(-c4ccccc4)c3-c3ccc(C)cc3O)=NN2c2ccccc2)cc1 (stereo not given)
inactive: [1] -3.95% | [2] -12.3% | [3] -11.1% | [4] -2% | [5] -3% | [6] 50.5%
